The subject of the assay is PPARg:RXRa DBDmut IVT, anti-RXR (DBD mutation: RXRa K156A/R161A, NR concentration 270 nM, RXRa partner concentration 90 nM). Briefly: PBM binding z-score (relative to random genomic background probes); higher = stronger binding; sequences stand for … in GC…GCGATTGACAGCGTAGAATGAAGG
Summed up: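 Ligand-free nuclear receptor dimers were bound for 1 h to custom Agilent 4×180K protein-binding microarrays. Detection used antibodies against each partner (one per run). Binding z-scores rest on regression-normalized fluorescence, with random background probes as the reference.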
Turning to GATACAGGGTCAGCTAGAGTCCAGAGTATGGAAA, the PBM binding z-score stood at 1.24.

With AGGATGAGGTTAAGATCAGGGAAACAGAATACAT, the PBM binding z-score is -0.114.

Regarding CCGAGTAGGTTATGGGGCATTCGGGCAACGGTGA, the PBM binding z-score was 2.83.

TCATAAAGGTAAACAGGTGAAAGTCCGTAAGTTA had a PBM binding z-score of 3.73.

As to ACAGACAGGGGAGTGAAGGTAACTCAGCTGGACG, the PBM binding z-score is -0.166.

On to CATACAGGGTCAGCTAGGCGAGAGTAGGGACGGC, for which the PBM binding z-score worked out at 1.21.

GCGACTGGGGCAAATCAGGTTACCATAAGGTTGG showed a PBM binding z-score of 4.37.

The sequence ACTAGCAGGCCAAGTTTGGTTCACTCAAACAAAG gave a PBM binding z-score of 0.651.

In the case of CCTAGTTTGTCAAGGTCACACACGCTATAGGTAC, the PBM binding z-score amounted to 1.6.

Take CCTACTGGGCCAAAAGTCATTGATTCCAATGCTC: the PBM binding z-score was determined as 4.9.

The sequence TCTAGTTGGGCAAAGGTCACACACTCGAAATGCG came in with a PBM binding z-score of 2.75.

Consider TCTCGGAGGACACGAAGCTCAGAGCTTTCCAGAG, for which the PBM binding z-score came out at 1.41.

As for ATCTCTAGGTAACCAAGTTCAATGAATGCCGAAC, the PBM binding z-score is 3.3.

Take ACTATTAGTTGACTTAGTGCAACCGATACGACGC: the PBM binding z-score was found to be 0.167.

CTCGACAGGTCGTGCTCAGGTGAGTATACCAAAC gave a PBM binding z-score of 0.245.

The sequence TCTTGTAAATCAGCAGGTTAAGAAAGCTGGCCAA came in with a PBM binding z-score of 1.8.

Sequence CCGACTGGGGCAGAAAGGTTAACATACCATCCGG came in with a PBM binding z-score of 1.78.

CCTACTGGGCCATTCAGAGGTCTTTGATCATATG: the PBM binding z-score amounted to 4.08.

Sequence CCTCGGAGGACCACAGGAGGTCAGAGCTGCCAGA registered a PBM binding z-score of -0.849.

Sequence ATCTCTAGGTAAAGAGAGTTCAGTGAATGCAAAT displayed a PBM binding z-score of 2.17.

TCTTGGAGATCAACAGGAGGTTAAGAAAGATCGA gave a PBM binding z-score of 0.986.

With CCTCGGAGGAAAGAAGGTCAGAGCTGTCCGCTTT, the PBM binding z-score came out at 0.673.

In turn, CCTCGGAGGACATAAGGTCAGAGCTGTCCGCTTT showed a PBM binding z-score of 0.213.

For CGTCAAAGTTCAAGGTAAGGTAACAGAAAGCAGC, the PBM binding z-score came out at 0.198.

On to TTACCAAGGTGAAGGTCGTTGTTCCCTCTGTAGA, for which the PBM binding z-score was determined as 2.23.

Take CAGCCTAGGTCAGGGCCAGTTTAGGAGGAACGTT: the PBM binding z-score amounted to 1.5.

As to ATGTCTAGGTAACAAGTTCAGTGAAAGAGAGGAC, the PBM binding z-score worked out at 2.05.

The sequence GGAACGAGGGAATTCGAGTTGATAGCATGGCGAT had a PBM binding z-score of -0.111.

In the case of CCTCGGAGGACAACAGGCGGTCAGAGCTGCCAGA, the PBM binding z-score was -0.178.

Take CCTCGCAGGACAGAAGGTCAGAGCTGTCCGCTTT: the PBM binding z-score was determined as 0.197.

On to GCTATTAGTTGAAAGGGCAAGCGAATGATTCTCG, for which the PBM binding z-score is 0.45.

In turn, CCTAGCAGGCCAGGGTCACTCAAGCATTTCGCTT showed a PBM binding z-score of 0.393.

On to CGTCCTAGGTCAATGCTAGGTCAGTGAAAGCATT, for which the PBM binding z-score was 3.18.

As to CCTACAGGGTCAGCTAGGCCAGAGTAGGGACGGC, the PBM binding z-score turned out to be 0.563.

In the case of TGAATGAGGTTATAAGATCATGGAACGTTGCAAA, the PBM binding z-score came out at 1.37.

CCTTACGGGTCAAGGTTATAGCACGGGTGGTACG had a PBM binding z-score of 1.93.

Consider ACAGACATGTGAGTGAAGGTAACTCAGCTGGACG, for which the PBM binding z-score was -0.459.

TCTTGTAGATCAACAGGAAGTTAAGAAAGATCGA: the PBM binding z-score turned out to be 1.64.

Sequence TCACGGAGGACACGAAGGTCAGAGCTTTCCAGAG had a PBM binding z-score of 1.52.

GCTAGTTGGTCAGTAAAAGGTTACACACCGGTCG gave a PBM binding z-score of 0.66.

Source of the values: the supplement of paper PMC6555819.
